Assay results as given in PubChem BioAssay (NCATS).
Inconclusive results are not listed. Active and inactive are the calls of the source.

test system: not listed separately; experiment: qHTS assay for small molecule antagonists of peroxisome proliferator-activated receptor delta signaling (AID 588535; active = well fitted inhibition curve with a large enough effect in the signal ratio, with a control signal flat, not every such curve was filed as active; the % refers to the signal ratio;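 for max response: cells co-treated with a PPAR-delta agonist as stimulator during compound exposure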); settings: HEK293T PPARd-UAS-bla, beta-lactamase FRET ratio, 18 h; 460 nm channel
Outline: (§1)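 Titrations were run on PPAR-delta-UAS-bla HEK293T cells in charcoal/dextran-stripped serum, incubated 18 h at 37 C. CCF4 fluorescence (460/530 nm) after 2 h RT; Hill equation yields IC50 and maximal response.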

Structure (SMILES) | max response [%]
O=C1c2ccccc2C(=O)c2ccccc21 | 36.9
Nc1ccc([As](=O)(O)O)cc1 | -12.8
Oc1ccc(Cl)cc1 | -18.6

molecular target: Peroxisome proliferator-activated receptor delta (Homo sapiens) (UniProt Q03181); experiment: as above; settings: HEK293T PPARd-UAS-bla, beta-lactamase FRET ratio, 18 h; series mostly up to 76.7 µM; activity change, negative = inhibition: at the top concentration
Outline: as §1

Sequence of Peroxisome proliferator-activated receptor delta (Homo sapiens) (Q03181 whole entry, looked up): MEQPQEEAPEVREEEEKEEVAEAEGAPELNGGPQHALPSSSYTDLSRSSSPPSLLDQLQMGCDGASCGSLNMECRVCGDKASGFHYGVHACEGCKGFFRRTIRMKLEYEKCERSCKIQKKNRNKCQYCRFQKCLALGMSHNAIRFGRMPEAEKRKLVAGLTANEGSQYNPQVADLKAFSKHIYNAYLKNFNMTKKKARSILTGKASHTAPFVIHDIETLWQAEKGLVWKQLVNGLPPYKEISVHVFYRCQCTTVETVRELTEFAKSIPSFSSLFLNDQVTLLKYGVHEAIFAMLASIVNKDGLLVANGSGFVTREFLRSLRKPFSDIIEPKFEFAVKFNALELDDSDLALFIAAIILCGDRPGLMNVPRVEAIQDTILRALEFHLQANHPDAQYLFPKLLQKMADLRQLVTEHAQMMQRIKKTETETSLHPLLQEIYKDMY

Structure (SMILES) | activity change, negative = inhibition
O=C1c2ccccc2C(=O)c2ccccc21 | 3.22% (inactive)
Nc1ccc([As](=O)(O)O)cc1 | -7.63% (inactive)
Oc1ccc(Cl)cc1 | -14.3% (inactive)

molecular target: Peroxisome proliferator-activated receptor gamma (Homo sapiens) (UniProt P37231); experiment: qHTS assay for small molecule agonists of peroxisome proliferator-activated receptor gamma signaling (AID 588536; active = well fitted curve in the direction sought with a large enough effect in the signal ratio, with a control signal flat, not every such curve was filed as active; the % refers to the signal ratio;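 note: 0% = DMSO basal wells and 100% = rosiglitazone at 2 µM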); settings: HEK293 PPARg-UAS-bla, beta-lactamase ratio, 16 h, percent of rosiglitazone response, DMSO as zero; series mostly up to 76.7 µM; activation: at the top concentration
Outline: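 Using GeneBLAzer HEK293 cells, response was quantified by CCF4 fluorescence and normalized between basal DMSO (0%) and rosiglitazone 2 uM (100%); curves yielded half-maximal stimulation concentration and efficacy.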

Sequence of Peroxisome proliferator-activated receptor gamma (Homo sapiens) (P37231 whole entry, looked up): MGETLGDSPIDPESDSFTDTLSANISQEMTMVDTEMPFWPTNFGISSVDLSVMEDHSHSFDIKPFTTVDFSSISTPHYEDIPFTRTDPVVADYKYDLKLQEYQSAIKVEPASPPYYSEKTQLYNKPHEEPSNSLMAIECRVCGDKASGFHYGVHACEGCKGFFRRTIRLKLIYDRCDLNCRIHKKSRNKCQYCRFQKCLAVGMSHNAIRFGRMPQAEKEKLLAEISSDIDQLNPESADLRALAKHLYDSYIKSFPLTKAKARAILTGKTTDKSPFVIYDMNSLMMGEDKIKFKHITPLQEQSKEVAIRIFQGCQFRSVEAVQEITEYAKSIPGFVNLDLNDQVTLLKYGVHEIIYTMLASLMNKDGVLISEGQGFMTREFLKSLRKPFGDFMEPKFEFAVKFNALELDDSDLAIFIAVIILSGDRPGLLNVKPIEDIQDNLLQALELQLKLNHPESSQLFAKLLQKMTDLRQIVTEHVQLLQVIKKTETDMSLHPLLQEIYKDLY

Structure (SMILES) | activation
O=C1c2ccccc2C(=O)c2ccccc21 | -1.01% (inactive)
Nc1ccc([As](=O)(O)O)cc1 | -2.33% (inactive)
Oc1ccc(Cl)cc1 | 3.06% (inactive)

molecular target: Peroxisome proliferator-activated receptor gamma (Homo sapiens) (UniProt P37231); experiment: qHTS assay for small molecule antagonists of peroxisome proliferator-activated receptor gamma signaling (AID 588537; active = well fitted inhibition curve with a large enough effect in the signal ratio, with a control signal flat, not every such curve was filed as active; the % refers to the signal ratio;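 note: reporter cells co-stimulated with 50 nM rosiglitazone agonist during compound treatment; % of control where 0% means no effect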); settings: HEK293 PPARg-UAS-bla, beta-lactamase ratio, antagonist mode; series mostly up to 76.8 µM; activity, negative = inhibition: at the top concentration
Outline: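 Antagonist-mode β-lactamase reporter screen run as a titration series. HEK293 PPARγ-UAS-bla cells are stimulated with rosiglitazone (50 nM final) for 16 h, then CCF4 is read at 460/530 nm. Data are scaled between DMSO and rosiglitazone and fitted to the Hill equation.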

Structure (SMILES) | activity, negative = inhibition
O=C1c2ccccc2C(=O)c2ccccc21 | 5.85% (inactive)
Nc1ccc([As](=O)(O)O)cc1 | 12.5% (inactive)
Oc1ccc(Cl)cc1 | 13.2% (inactive)
